The structures appear in SMILES notation. Values joined by “and” are separate entries in the source; they are usually repeats but may differ in a detail not shown here. Equal entries are not always repeated.

Inhibition data for 35 compounds are collected here from ChEMBL document CHEMBL3433997, “St. Jude Leishmania screening dataset” (2016).

Type in all cases: functional
Test [1] deals with Solute carrier family 2, facilitated glucose transporter member 1 (Homo sapiens) (UniProt P11166). Kind of test: ST_JUDE_LEISH: Cytotoxicity at 2uM final concentration against transgenic Leishmania Mexicana promastigotes LmGLUT1 that are glucose transport deficient and complemented with the human glucose transporter GLUT1. Activity is measured by DNA content using SYBR green in vitro.

Test [2] deals with Hexose transporter 1 (Plasmodium falciparum) (UniProt O97467). Kind of test: ST_JUDE_LEISH: Cytotoxicity at 2uM final concentration against transgenic Leishmania Mexicana promastigotes LmPfHT that are glucose transport deficient and complemented with the Plasmodium falciparum hexose transporter. Activity is measured by DNA content using SYBR green in vitro.
For test [3], the target named is Glucose transporter (Leishmania mexicana) (UniProt O61059). As to the kind of experiment: ST_JUDE_LEISH: Cytotoxicity at 2uM final concentration against transgenic Leishmania Mexicana promastigotes LmGT2 that are glucose transport deficient and complemented with the L. Mexicana glucose transporter 2. Activity is measured by DNA content using SYBR green in vitro.

Chain of Solute carrier family 2, facilitated glucose transporter member 1 (Homo sapiens) (P11166 whole entry): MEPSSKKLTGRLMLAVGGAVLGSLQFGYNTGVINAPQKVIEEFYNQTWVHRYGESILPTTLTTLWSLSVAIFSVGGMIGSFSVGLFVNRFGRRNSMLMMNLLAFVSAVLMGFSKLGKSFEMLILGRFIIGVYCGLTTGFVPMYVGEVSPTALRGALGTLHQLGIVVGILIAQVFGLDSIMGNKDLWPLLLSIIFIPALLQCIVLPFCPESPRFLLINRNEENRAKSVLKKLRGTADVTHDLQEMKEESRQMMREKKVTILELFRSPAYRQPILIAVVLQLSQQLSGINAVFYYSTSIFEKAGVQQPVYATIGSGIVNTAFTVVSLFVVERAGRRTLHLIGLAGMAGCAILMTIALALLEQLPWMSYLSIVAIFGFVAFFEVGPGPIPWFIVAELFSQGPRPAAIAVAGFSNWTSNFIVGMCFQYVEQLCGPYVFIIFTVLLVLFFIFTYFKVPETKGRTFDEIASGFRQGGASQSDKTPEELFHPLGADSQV

One may read the inhibition as the drop in the measured response relative to a control, in per cent. With `Fc1ccc2[nH]c(-c3ccc(-c4ccc(CNCCN5CCNCC5)cc4)s3)nc2c1`, the values for the inhibition in test [1], in test [2] and in test [3] were 0%, 1.98% and -0.23%, respectively.
In the same order, the values of `O=C(/C=C/c1ccc(Cl)c(Cl)c1)NCCCCCN1CCC(NC(=S)Nc2ccc(Cl)cc2)CC1` are 9.42%, 8.02% and 6.39%.
As for `CCCNCc1ccc(-c2ccc(CN(Cc3cnc(C)cn3)C(=O)/C=C/c3ccccc3C)cc2)nc1`, the inhibition in test [1] is 2.17%; in test [2], 0.74%; in test [3], 0.97%.
As to `CCCCCN1CCCCC(NS(=O)(=O)c2ccc(C(=O)Nc3ccc(C(F)(F)F)cc3)cc2)C1` (stereo not given), the inhibition was 0.12% in test [1], 2.98% in test [2] and -1.53% in test [3].
For `O=S(=O)(NCCN1CCCC1)c1ccc(-c2ccc(CNCc3ccccc3)cc2)s1`, the inhibition in test [1] was 4.55%; in test [2], 3.35%; in test [3], 2.5%.
Regarding `CNC(=O)/C=C/c1cc(NC(=O)Nc2ccnc3c(Br)cccc23)ccc1OC`, the figures for the inhibition in test [1], in test [2] and in test [3] were 3.51%, 2.22% and 0.98%, respectively.
Take `CC(C)NCc1cccc(-c2cccc(-c3nc4ccccc4[nH]3)c2)c1`: the inhibition in test [1] is -1.73%; in test [2], 0.59%; in test [3], -1.69%.
Turning to `CCN1CCN(Cc2ccc3nc(-c4cc(C)n(Cc5cc(Cl)ccc5OCc5ccccc5)n4)[nH]c3c2)CC1`, the inhibition in test [1] is 3.5%; in test [2] it was 3.38%; in test [3], -0.3%.
Turning to `CN1CCCN(Cc2cccc(-c3ccc(CNC(=O)c4cccc(Cl)c4)c(F)c3)c2)CC1`, the inhibition in test [1] was 69.9%; in test [2] it was 63.1%; in test [3], 30.9%.
For `CCc1cn2c3c(cc(C(=O)N[C@@H](Cc4ccccc4)[C@H](O)CNCc4ccccc4)cc13)N(C)S(=O)(=O)CC2`, the inhibition was -0.83% in test [1], -0.74% in test [2] and 0.13% in test [3].
On to `Cc1nc(-c2nc(NCc3ccc4c(c3)OCO4)ncc2-c2ccsc2)sc1C`, for which the values for the inhibition in test [1], in test [2] and in test [3] were -0.05%, -0.48% and 0.68%, respectively.
Take `O=C(NC1CCC(N2CCC(Cc3ccc(F)cc3)CC2)CC1)c1cc2ccccc2[nH]1` (stereo not given): the inhibition turned out to be 0.56% in test [1], 0.08% in test [2] and 0.47% in test [3].
`CC(C)c1ccc(NC(=O)NC2CCN(CCCCCN(C)C(=O)/C=C/c3ccc(Cl)c(Cl)c3)C2)cc1` (stereo not given): the results for the inhibition in test [1], in test [2] and in test [3] were 5.33%, 7.26% and 6.41%, respectively.
Take `Oc1ccc2[nH]c(-c3cccc(F)c3)nc2c1CN1CCC(O)(c2ccccc2)CC1`: the inhibition turned out to be 3.21% in test [1], 4.5% in test [2] and 1.7% in test [3].
For the compound `CCCC1N=C(N)N=C(N)N1c1ccc(OC)cc1` (stereo not given), the values for the inhibition in test [1], in test [2] and in test [3] were 1.53%, -0.34% and 1.56%, respectively.
On to `Cc1nnsc1C(=O)Nc1cccc(-c2ccc(-c3nc4ccccc4[nH]3)s2)c1`, for which the inhibition in test [1] was 1.8%; in test [2], 1.37%; in test [3] it was -0.11%.
In the case of `Cc1cccc2nc(-c3ccc(-c4cccc(CN5CCC(C(N)=O)CC5)c4)s3)[nH]c12`, the values for the inhibition in test [1], in test [2] and in test [3] were -1.68%, 2.17% and 1.29%, respectively.
Turning to `Cc1cc(Cl)c(Cl)cc1NC(=O)Nc1cccc(C(F)(F)F)c1`, the inhibition in test [1] was 1.27%; in test [2] it was -0.59%; in test [3], -0.28%.
Taken in the same sequence, the figures for `COc1ccc(Cn2c(SCc3ccc(C)cc3)nc3cc(OC)c(OC)cc3c2=N)cc1Cl` were -0.1%, -4.17% and -2.37%.
Turning to `C[C@H]1CN(Cc2cccc(-c3cc(CNC(=O)c4cccc(CN5CCN(CCOc6ccccc6)CC5)c4)ccc3F)c2)CCN1`, the values for the inhibition in test [1], in test [2] and in test [3] were 0.77%, 0.96% and 2.94%, respectively.
For the compound `Cc1cc(CN2CCC(Nc3ncc(-c4ccsc4)c4nc(C(F)(F)F)ccc34)CC2)no1`, the results for the inhibition in test [1], in test [2] and in test [3] were 5.49%, 6.03% and 5.5%, respectively.
`CN1CCc2ccc(NC(=O)Nc3cccc([N+](=O)[O-])c3)cc2C1`: the inhibition in test [1] amounted to 1.58%; in test [2], 0.7%; in test [3], 1.63%.
In the case of `CC(C)(C)c1ccc2[nH]c(-c3ccc(/C=C/C(=O)NCc4ccc(Cl)c(Cl)c4)cc3)nc2c1`, the inhibition came out at 6% in test [1], 6.31% in test [2] and 1.89% in test [3].
As for `CN(C)CCOC(=O)C1(O)CCC2CC1C2(C)C` (stereo not given), the inhibition came to 2.52% in test [1], 2.06% in test [2] and 2.45% in test [3].
Consider `C[C@H](CNc1ccnc(Nc2ccc3[nH]c(=O)[nH]c3c2)n1)c1ccccc1`, for which the inhibition was -1.01% and -1.44% in test [1]; -0.33% and -0.77% in test [2]; -0.13% and 0.71% in test [3].
`CC(C)N1CCN(C(=O)c2ccc(CNCCCN3CCN(c4cccc(Cl)c4Cl)CC3)s2)CC1`: the inhibition in test [1] is 1.17%; in test [2], 1.06%; in test [3], -0.54%.
Turning to `CNC(=O)c1ccccc1Nc1nc(Nc2ccc(CCN3CCN(C)CC3)cc2)ncc1Cl`, the figures for the inhibition in test [1], in test [2] and in test [3] were 74.6%, 74.2% and 56%, respectively.
As to `Cc1cc(Nc2cccc(C#N)c2)nc(Nc2ccccc2C)n1`, the inhibition in test [1] was 77.7%; in test [2], 91.1%; in test [3] it was 52.3%.
As for `CCn1cc(-c2cc(C(=O)Nc3ccc(OC)cc3C)c3ccccc3n2)c(C)n1`, the inhibition in test [1] came to 7.19%; in test [2], 4.56%; in test [3], 3.97%.
As for `O=C(NC1CCN(CCN2CCc3ccccc3CC2)CC1)c1ccc(-c2ccc(C(F)(F)F)cc2)cc1`, the values for the inhibition in test [1], in test [2] and in test [3] were 5.74%, 9.69% and 4.56%, respectively.
`CCOc1cc(Cl)c(C(C)NC(=O)c2cccc(OC)c2)cc1OCC` (stereo not given): the inhibition was 7.84% in test [1], 7.46% in test [2] and 4.84% in test [3].
As for `COc1cccc(C23NC(=Nc4nc5ccccc5[nH]4)NC2(c2cccc(OC)c2)NC(=Nc2nc4ccccc4[nH]2)N3)c1` (stereo not given), the inhibition in test [1] is 6.07%; in test [2], 4.74%; in test [3], 3.29%.
As for `CC[C@H](C)CNC(=O)c1cccc(-c2cccc(CN3CCC(N4CCCC4)CC3)c2)n1`, the inhibition is -2.59% in test [1], -0.05% in test [2] and -0.2% in test [3].
Regarding `CN1CCCN(Cc2cccc(-c3cccc(NC(=O)c4ccc(Cl)cc4)c3)c2)CC1`, the inhibition in test [1] was determined as 5.97%; in test [2], 4.21%; in test [3] it was 3.68%.
Regarding `CN1CCN(c2cc3c(cc2Cl)CCN3C(=O)Cc2ccc(Cl)c(NC(=O)Nc3cccc([N+](=O)[O-])c3)c2)CC1`, the inhibition was -0.26% in test [1], -1.82% in test [2] and 1.55% in test [3].
